This is part of a sample that, as a whole, favours compounds with a hit. Of some 83,000 tested, about 20% had one in any assay.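 The endpoint reported here, percent growth, reads 100 for growth as untreated, 0 for no net growth and -100 for all cells dead.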 Activity calls are given as the source filed them. The calls were made as follows: active = growth percent below 10; inactive = the rest.
Columns and labels:
Test in all cases: NCI-60 one-dose screen, 48 h (100 = growth as untreated, 0 = no growth, -100 = all killed)
Settings in all cases: 10 µM unless noted
BT-549 breast = system: BT-549 breast
MDA-MB-435 melanoma = system: MDA-MB-435 melanoma
SW-620 colon = system: SW-620 colon
MCF7 breast = system: MCF7 breast
HCT-116 colon = system: HCT-116 colon
HCC-2998 colon = system: HCC-2998 colon
KM12 colon = system: KM12 colon

Measured: growth

CC(=O)Oc1ccccc1C(=O)Nc1ccc(C(=O)/C=C/c2cccs2)cc1
inactive: BT-549 breast 99.2% | MDA-MB-435 melanoma 97.8% | SW-620 colon 107% | MCF7 breast 93% | HCT-116 colon 108% | HCC-2998 colon 109% | KM12 colon 102%

O=C(CSc1nc2sc3c(c2c(=O)n1-c1ccc(Cl)cc1)CCCC3)NNC(=O)Nc1cccc(C(F)(F)F)c1
inactive: BT-549 breast 54% | MDA-MB-435 melanoma 24.5% | SW-620 colon 22.1% | MCF7 breast 16.7% | HCC-2998 colon 38.9% | KM12 colon 11%
active: HCT-116 colon 5.54%

CS(=O)(=O)c1ccc(-c2nc3ccccn3c2-c2nc3ccc([N+](=O)[O-])cc3[nH]2)cc1
inactive: BT-549 breast 122% | MDA-MB-435 melanoma 94.5% | SW-620 colon 93.2% | MCF7 breast 85.2% | HCT-116 colon 97% | HCC-2998 colon 105% | KM12 colon 93.8%

Cc1c(Nc2nnc(SCC(=O)Nc3sc4c(c3C#N)CCCC4)s2)c(=O)n(-c2ccccc2)n1C
inactive: BT-549 breast 113% | MDA-MB-435 melanoma 104% | SW-620 colon 103% | MCF7 breast 93.5% | HCT-116 colon 102% | HCC-2998 colon 115% | KM12 colon 98%

Nc1ncc(-c2ccc3ncnc(N4CCc5cc(F)c(Cl)cc54)c3c2)cc1CO
active: BT-549 breast -31.1% | MDA-MB-435 melanoma -34.4% | MCF7 breast 4.61% | HCT-116 colon 6.3% | HCC-2998 colon 8.47% | KM12 colon 0.831%
inactive: SW-620 colon 11.1%

C#Cc1nc(C2=C(C)C(O)/C(=N/O)C2)cs1 (centres undefined)
inactive: BT-549 breast 111% | MDA-MB-435 melanoma 95.6% | SW-620 colon 123% | MCF7 breast 68.5% | HCT-116 colon 100% | HCC-2998 colon 117% | KM12 colon 42.9%

Oc1c(Cl)cc(Cl)c2ccc(CN3CCCCC3)nc12
inactive: BT-549 breast 89.1% | MDA-MB-435 melanoma 42.1% | SW-620 colon 30.4% | MCF7 breast 28.9% | HCT-116 colon 21.3% | HCC-2998 colon 65% | KM12 colon 30.7%

Cc1ccc(/C=C/c2nn3c(-c4ccco4)nnc3s2)cc1C
inactive: BT-549 breast 107% | MDA-MB-435 melanoma 99.4% | SW-620 colon 98.5% | MCF7 breast 82.1% | HCT-116 colon 109% | HCC-2998 colon 108% | KM12 colon 110%

CCN1C(=S)N(c2ccccc2)C2NC(=O)N(/N=C/C=C/c3ccccc3OC)C21 (centres undefined)
inactive: BT-549 breast 94.5% | MDA-MB-435 melanoma 52.6% | SW-620 colon 90.4% | MCF7 breast 62.9% | HCT-116 colon 88% | HCC-2998 colon 130% | KM12 colon 88.3%

Clc1ccc2c(NCCCn3ccnc3)c3oc4ccc(Cl)cc4c3nc2c1
inactive: BT-549 breast 88.1% | MDA-MB-435 melanoma 86.2% | SW-620 colon 57% | MCF7 breast 53.8% | HCT-116 colon 81% | HCC-2998 colon 79% | KM12 colon 87.6%

CCOC(=O)c1c(NC(=O)c2cccc(C(F)(F)F)c2)sc2cc(O)ccc12
inactive: BT-549 breast 89.7% | MDA-MB-435 melanoma 104% | SW-620 colon 103% | MCF7 breast 46.6% | HCT-116 colon 91.7% | KM12 colon 95.5%

CC1=C(C)C(=O)C(Nc2ccccc2)=C(Cl)C1=O
inactive: BT-549 breast 114% | MDA-MB-435 melanoma 102% | SW-620 colon 96.5% | MCF7 breast 90.7% | HCT-116 colon 79.1% | KM12 colon 78.3%

COc1ccc(CNS(=O)(=O)/N=C2\NC(=O)NC2=C(Cl)Cl)cc1
inactive: SW-620 colon 27.2% | MCF7 breast 18.2% | KM12 colon 17.1%
active: BT-549 breast -8.05% | MDA-MB-435 melanoma -3.14% | HCT-116 colon 6.95%

COc1cc(/C=C/C(=O)c2cc(OC)c(OC)c(OC)c2)ccc1OCc1ccccc1
active: MCF7 breast 8.1% | HCT-116 colon 6.71%
inactive: BT-549 breast 32% | MDA-MB-435 melanoma 45.9% | SW-620 colon 13.2% | HCC-2998 colon 44.6% | KM12 colon 11.3%

NC(=O)c1c(NC(=O)c2ccc(C3CCCCC3)cc2)sc2c1CCC(=O)C2
inactive: MDA-MB-435 melanoma 11.9% | SW-620 colon 10.4% | MCF7 breast 10.9% | KM12 colon 15.8%
active: BT-549 breast -2.9% | HCT-116 colon 7.94%

COc1cccc(NC2=CC(=O)C(C)=C(C)C2=O)c1
active: MDA-MB-435 melanoma 7.25%
inactive: BT-549 breast 127% | SW-620 colon 102% | MCF7 breast 64.1% | HCT-116 colon 10.5% | KM12 colon 98.4%

Cc1cc2nc3c4cc(Cl)ccc4n(CC(=O)NCCN(C)C)c3nc2cc1C
active: SW-620 colon -80.8% | MCF7 breast -19.8% | HCT-116 colon -85.3%
inactive: BT-549 breast 88.1% | MDA-MB-435 melanoma 67.9% | HCC-2998 colon 82.6% | KM12 colon 86.2%

COc1ccc(Cc2nn(CC(=O)N/N=C/c3ccc(Cl)cc3)c(=O)c3c(C)noc23)cc1
inactive: BT-549 breast 93.9% | MDA-MB-435 melanoma 94.5% | SW-620 colon 69% | MCF7 breast 83.5% | HCT-116 colon 36.4% | KM12 colon 85.9%

COC1CCN(Cc2ccc3c(NNC(=O)c4cnccn4)nc4cc(F)ccc4n23)C1 (centres undefined)
inactive: BT-549 breast 51.7% | MDA-MB-435 melanoma 37.2% | SW-620 colon 24% | MCF7 breast 14% | HCC-2998 colon 59.9% | KM12 colon 22.6%
active: HCT-116 colon 4.53%

Clc1ccc(Cc2nnc3sc(-c4cccnc4)nn23)cc1
inactive: BT-549 breast 95.5% | MDA-MB-435 melanoma 101% | SW-620 colon 99.1% | MCF7 breast 88.7% | HCT-116 colon 101% | HCC-2998 colon 105% | KM12 colon 99.7%

COc1cc(/C=C/C(=O)c2ccc(C)cc2)ccc1Oc1nc(NCCO)nc(N2CCOCC2)n1
active: BT-549 breast -58.8% | SW-620 colon 3.05% | MCF7 breast 9.07% | HCT-116 colon -77.2%
inactive: MDA-MB-435 melanoma 33.1% | HCC-2998 colon 93.8% | KM12 colon 20.2%

N/C(=N\c1nc2c(Br)cccc2s1)C(Br)Br
inactive: BT-549 breast 29.2%
active: MDA-MB-435 melanoma -48.2% | SW-620 colon -39.2% | MCF7 breast -26.3% | HCT-116 colon -56.1% | HCC-2998 colon 3.14% | KM12 colon 3.67%

Cc1cccc2sc(/N=C(\N)C(Cl)(Cl)Cl)nc12
inactive: BT-549 breast 117% | MDA-MB-435 melanoma 103% | SW-620 colon 103% | MCF7 breast 85% | HCT-116 colon 101% | HCC-2998 colon 111% | KM12 colon 97.5%

Cc1ccc2c(n1)C(=O)C(Cl)=C(Nc1cccc(C(C)C)c1)C2=O
inactive: BT-549 breast 58.7% | SW-620 colon 28.3% | HCT-116 colon 13.1% | KM12 colon 80%
active: MDA-MB-435 melanoma -70.6% | MCF7 breast -56.7%

O=C1[C@H]2Cc3c([nH]c4ccccc34)[C@@H](c3ccc(Br)cc3)N2C(=O)CN1C1CCN(Cc2ccccc2)CC1
inactive: BT-549 breast 93.4% | MDA-MB-435 melanoma 36.9% | SW-620 colon 33.5% | KM12 colon 36.7%
active: MCF7 breast 6.48% | HCT-116 colon 9.04%

CO/N=C1\CCc2c(sc(NC(=O)c3cccc(C(F)(F)F)c3)c2C(N)=O)C1
active: HCT-116 colon 5%
inactive: BT-549 breast 49.4% | MDA-MB-435 melanoma 49.1% | SW-620 colon 43.4% | MCF7 breast 45.9% | KM12 colon 56%

CN(C)CCCOc1c2ccc(Cl)cc2nc2c1oc1ccccc12
active: BT-549 breast 8.05% | MDA-MB-435 melanoma -51.9% | SW-620 colon 9.59% | MCF7 breast -18.6% | HCT-116 colon 1.47% | HCC-2998 colon -58.1% | KM12 colon 0.963%

NS(=O)(=O)c1cccc(Nc2nc(SCC(=O)c3ccc([N+](=O)[O-])cc3)nc3ccccc23)c1
inactive: MDA-MB-435 melanoma 51.3% | SW-620 colon 69.2% | MCF7 breast 11.7% | HCT-116 colon 36.8% | HCC-2998 colon 54.3% | KM12 colon 38.4%
active: BT-549 breast -4.45%

Cc1ccc(CNS(=O)(=O)/N=C2\NC(=O)NC2=C(Cl)Cl)cc1
inactive: MDA-MB-435 melanoma 47.7% | SW-620 colon 32.4% | MCF7 breast 17.2% | KM12 colon 24%
active: BT-549 breast -8.68% | HCT-116 colon 9.17%

COc1cccc(COc2ccc(/C=C3/C(=O)Nc4cc(Cl)ccc43)cc2)c1
inactive: BT-549 breast 106% | MDA-MB-435 melanoma 99.9% | SW-620 colon 97.5% | MCF7 breast 70.7% | HCT-116 colon 93.7% | HCC-2998 colon 102% | KM12 colon 97.1%

COc1ccc(/C=C/C(=O)c2ccc(NC(=O)CSc3nnc(-c4ccc5nc(-c6ccc(Cl)cc6)[nH]c5c4)o3)cc2)cc1
inactive: BT-549 breast 85% | MDA-MB-435 melanoma 98.1% | SW-620 colon 106% | MCF7 breast 79.7% | HCT-116 colon 93.4% | HCC-2998 colon 118% | KM12 colon 99.7%

COc1ccc([C@@H]2c3[nH]c4ccccc4c3CC3C(=O)N(C4CCN(Cc5c(F)cccc5F)CC4)CC(=O)N32)c(OC)c1 (some centres undefined)
active: HCT-116 colon -15.2% [5.26 µM]
inactive: BT-549 breast 30.4% [5.26 µM] | MDA-MB-435 melanoma 60% [5.26 µM] | SW-620 colon 64.6% [5.26 µM] | MCF7 breast 42.4% [5.26 µM] | KM12 colon 58.1% [5.26 µM]

CN(C)CCCOc1c2ccccc2nc2c1oc1ccc(Cl)cc12
inactive: BT-549 breast 19.2% | HCT-116 colon 10.9% | HCC-2998 colon 11.1%
active: MDA-MB-435 melanoma -19.8% | SW-620 colon -3.7% | MCF7 breast -16.6% | KM12 colon 1.62%

O=C(CSc1nc2sc3c(c2c(=O)n1-c1ccc(Cl)cc1)CCCC3)NNC(=O)Nc1ccc(Cl)c(C(F)(F)F)c1
inactive: BT-549 breast 69% | MDA-MB-435 melanoma 46.8% | MCF7 breast 18.6% | HCT-116 colon 13.6% | HCC-2998 colon 42.4% | KM12 colon 25.9%
active: SW-620 colon 4.66%

CN1CCc2c(sc3ncnc(N/N=C/c4ccc(Cl)c(Cl)c4)c23)C1
inactive: BT-549 breast 42.2% | MDA-MB-435 melanoma 11.6% | KM12 colon 22.8%
active: SW-620 colon -68.4% | MCF7 breast -47.2% | HCT-116 colon -64.5% | HCC-2998 colon -47.9%

Source: PubChem BioAssay (NCI)
